# Hits are enriched below; roughly 2.4% of the tested compounds scored in any of these assays.
# Anthrax LT inh: blocks cellular internalization of anthrax lethal toxin. Cells, anthrax lethal toxin internalization, FRET ratio (460/530). Potency, µM (highest dose often 40 µM), inactives show at the top dose activity change, negative = inhibition, hits mostly inhibitors. actives 0.67% (n = 70,000). AID 912; note: % is set by controls: 0 for no effect and ±100 for the full control effect; nearly all actives have a fitted effect of over 50% in size
# SmPrx2 inh: Schistosoma mansoni Prx2 inhibition. S. mansoni Prx2 activity coupled to TGR/GSH (TGR is thioredoxin glutathione reductase), NADPH fluorescence loss, qHTS. Potency, µM. actives 0.07% (n = 65,000). AID 448
#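 Coupled assay in which S. mansoni TGR passes NADPH reducing equivalents via glutathione to Prx2, which reduces H2O2. Compounds were preincubated 15 min at room temperature with 25 nM TGR/50 nM Prx2 mix. Kinetic NADPH fluorescence loss (ex 365/em 450 nm) was monitored.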
# AmpC inh det: inhibitors of E. coli AmpC beta-lactamase with detergent | AID 584 | Potency, µM (highest dose often 28.7 µM), inactives show at the top dose activity change, negative = inhibition | purified AmpC, nitrocefin hydrolysis with detergent | actives 0.09% (n = 71,000); active = well fitted curve in the direction sought with a large enough effect; inconclusive = small, poorly fitted or top-dose-only effect; note: % is set by controls: 0 for no effect and ±100 for the full control effect
# Target sequence (P00811 whole entry, looked up): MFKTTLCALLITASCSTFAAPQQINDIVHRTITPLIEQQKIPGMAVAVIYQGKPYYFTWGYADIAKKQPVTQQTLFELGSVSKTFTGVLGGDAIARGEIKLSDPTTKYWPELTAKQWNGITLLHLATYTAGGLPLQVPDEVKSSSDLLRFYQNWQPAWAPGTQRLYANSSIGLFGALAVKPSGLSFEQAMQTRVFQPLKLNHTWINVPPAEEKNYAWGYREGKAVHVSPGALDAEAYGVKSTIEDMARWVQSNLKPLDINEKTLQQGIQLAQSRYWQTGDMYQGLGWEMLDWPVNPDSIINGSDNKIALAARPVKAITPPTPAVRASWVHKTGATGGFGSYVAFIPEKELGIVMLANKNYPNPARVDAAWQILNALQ
#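 E. coli AmpC (5.3 nM) in 20 mM phosphate pH 7.0 with 0.01% Triton X-100, preincubated 15 min RT with compound; nitrocefin (2 uL of 800 uM stock) hydrolysis followed by 480 nm absorbance every 20 s over 4 min.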
# AmpC inh no det: AmpC beta-lactamase inhibition, detergent-free assay | AmpC nitrocefin hydrolysis, absorbance 480 nm, no detergent | Potency, µM (top dose mostly 28.7 µM), for the others: at the highest dose activity change, negative = inhibition | actives 1.8% (n = 71,000) | AID 585; note: % of control where 0% means no effect
#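 Enzyme, pH 7.0 phosphate. Compound titrations were pre-incubated with AmpC for 15 min at room temperature before nitrocefin (stock 800 uM) addition; product formation was recorded at 480 nm every 20 s for 4 min.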
# Numbers without * were called inactive; ? = inconclusive; / = not tested or not shown; [ ] = dose if it differs, or a comment. Unless noted, calls come from the whole dose curve. Potency is the fitted concentration of half-maximal effect.
SMILES,Anthrax LT inh,SmPrx2 inh,AmpC inh det,AmpC inh no det
Cc1ccc(CSc2nnc(Cn3c(=O)sc4ccccc43)n2C)cc1,-9%,>57,6%,26%
CC(C)(N)C(=O)N[C@@H]1C(=O)N2[C@@H]1SC(C)(C)[C@H]2C(=O)O,-3%[8 µM],>57,1.3µM*,0.5µM*
COc1ccc(N2C(=O)CC(Sc3ncn[nH]3)C2=O)c(OC)c1 (configuration not stated),13µM*,/,-1%,79%
CCc1ccc(NC(=O)c2cc(CC(C)C)on2)cc1,-29%,>57,12%,4µM*[single pt active]
COC(c1ccccc1)C(C)C(OC)C(C)C(OC)C(C)C(C)=O (configuration not stated),1%[8 µM],/,/,/
NCCc1nc(-c2nc(C(=O)O)cs2)cs1,7%[8 µM],>57,-6%[5.75 µM],2%[5.75 µM]
CCOC(=O)c1ccc2ncc(C(=O)OCC)c(NCCN(C)C)c2c1,1%,>57,14%,3.2µM*[single pt active]
O=C(CSc1nnnn1-c1ccccc1)Nc1nsc(-c2ccc(Cl)cc2)n1,-14%,>57,0%,10µM*[single pt active]
O=C(Nc1nnc(COc2ccccc2)s1)c1ccco1,-1%,>57,-2%,0%
COc1ccc2c3c([nH]c2c1)C(C)=NCC3,?,>57,-3%,-1%
COc1cccc(-c2nccc(-n3ccnc3)n2)c1,?,>57,13µM*,10µM*
c1ccc(N2CCN(c3ncnc4c3oc3ccccc34)CC2)cc1,16µM*,>57,0%,12%
CCOC(=O)C1CCCN(c2ncnc3c2oc2ccccc23)C1 (configuration not stated),6%,>57,-1%,69%
O=C1C2Cc3c([nH]c4ccccc34)C(c3ccccc3)N2C(=O)C2Cc3c([nH]c4ccccc34)C(c3ccccc3)N12 (configuration not stated),-15%[8 µM],/,/,/
CC(C)(C)OC(=O)N1CCC(C(N)=O)CC1,-13%,>57,12%,4µM*[single pt active]
NCC[C@H](N)C(=O)O,-1%[8 µM],>57,-3%[5.75 µM],2%[5.75 µM]
Cc1noc(C)c1-c1cc(NCc2cccs2)ncn1,9%,>57,8%,12%
NC(=O)CN1CCN(C(=O)Nc2ccccc2)CC1,-11%,>57,15%,4µM*[single pt active]
Nc1ncnc2c1c(-c1ccc(Oc3ccccc3)cc1)cn2C1CCCC1,16µM*,>57,1%,28%
O=c1c(O)c(-c2ccc(O)c(O)c2)oc2c(OC[C@H]3O[C@@H](O)[C@@H](O)[C@H](O)[C@@H]3O)c(O)cc(O)c12,-13%,>57,0%,-12%
CC[C@@H]1CC(=O)N(SC[C@H](N)C(=O)O)C1=O,-13%[8 µM],>57,-3%[5.75 µM],-4%[5.75 µM]
COc1ccc2[nH]cc(CCNc3ncncc3-c3cccnc3)c2c1,-3%,>57,6%,10%
CCOc1ccc(C2CC(c3ccc(F)cc3)Nc3nc(N)nn32)cc1 (configuration not stated),6%,>57,13%,36%
CCOC(=O)CCc1c(C)n(CC)c2ncnn2c1=O,-3%,>57,12%,4µM*[single pt active]
Cn1c(=O)c2[nH]cnc2n(C)c1=O.[CH2-][C@H](Cc1cccc2cc(C(=O)O)c(=O)oc12)OC.[Hg].[OH-],?,?,-3%[5.75 µM],1%[5.75 µM]
SMILES,Anthrax LT inh,SmPrx2 inh,AmpC inh det,AmpC inh no det
CCN(CC)CCNC(=O)c1ccc(CS(=O)(=O)c2ccc(Br)cc2)o1,-26%,>57,9%,3.2µM*[single pt active]
Cc1nc2c(c(=O)n1Cc1ccccc1Cl)c1nc3ccccc3nc1n2Cc1ccco1,7.9µM*,>57,0%,6%
Brc1ccc(-c2nnc3sc(CNC4CCCC4)cn23)cc1,-11%,>57,10%,4µM*[single pt active]
COc1ccc(NC(=O)CSc2nnc(Cn3c(=O)sc4ccccc43)n2C)cc1,-5%,>57,10%,?
COc1ccc(CC(=O)Nc2cccc(-c3nnc(-c4ccccc4)o3)c2)cc1OC,10µM*,>57,-3%,62%
CN(C)Cc1ccccc1-c1cc(N(C)C)ncn1,0%,/,9%,-7%
CN1CCN(C(=O)c2cn(C)c3ccc(S(=O)(=O)N(C)C4CCCCC4)cc3c2=O)CC1,-23%,>57,12%,27%
CC1CC(C)CN(CCCNC(=O)Cn2ncc3c(=O)oc4ccccc4c32)C1 (configuration not stated),-6%,>57,9%,3.2µM*[single pt active]

# From PubChem BioAssay
